This note sets out measurements from PubChem BioAssay AID2314 (National Center for Advancing Translational Sciences (NCATS), 2010).

The whole screen tested about 300,000 compounds, of which about 37,000 (12%) were called active. Only a selection was taken, and actives are over-represented in it overall. Values without a mark were called inactive. Cut-off read from the data, not from the text of the source: active = max response mostly above about 13% (no sharp cut-off); inactive = mostly below about 14%.

A short description of this test: Cycloheximide Counterscreen for Small Molecule Inhibitors of Shiga Toxin. Note: read at 38.3 µM for the half of the compounds with a filed dose; 0% is about no effect. The settings on record: cell reporter, cycloheximide protein synthesis inhibition counterscreen; stronger effect = higher value. For orientation: Counterscreens check selectivity or assay interference.
Consider `COc1ccc(Nc2ncnc3sc(-c4ccccc4)cc23)c(OC)c1`, for which the max response is 7.7%.
As for `NC(=O)Nc1ccccc1C(=O)NCCc1ccccc1`, the figure is 63.4% (active); as for `COc1ccc(Cc2nnc(N/N=C/c3ccccc3O)[nH]c2=O)cc1OC`, -1.41%; as for `COc1ccc(C)cc1NC(=S)N1CCOCC1`, -2.32%.
As for `Cc1ccccc1NC(=O)CSc1nc2ccc(Nc3nc(N4CCOCC4)nc(N4CCOCC4)n3)cc2s1`, the figure is -3.62%.
In the case of `CC(=O)N1Cc2ccccc2CC1C(=O)O` (stereo not drawn) it was -1.38%; in that of `[2H]C(CCOS(N)(=O)=O)c1ccccc1` (stereo not drawn), -0.0595%.
With `Cc1ccc(CC(=O)Nc2ccc(OC(F)F)c(Cl)c2)cc1C`, the max response is -1.56%.
Turning to `CC(=O)N1c2ccc(S(=O)(=O)N(C)CC(=O)N(C)Cc3ccccc3)cc2CC1C` (stereo not drawn), the max response is -2.22%.
In the case of `Cc1ccc(NC(=O)N2CCSc3ccccc32)cc1` it was 21.8% (active); in that of `CC1C(=O)Nc2ccc(S(=O)(=O)N3CCN(c4ccccc4F)CC3)cc2NC1=O` (stereo not drawn), -4.25%.
`CC(C)(C)[Si](OCC[C@@H]1C[C@@]1(C)[C@@H](NP(=O)(c1ccccc1)c1ccccc1)c1ccccc1)(c1ccccc1)c1ccccc1`: the max response is -2.22%.
On to `Cc1c(C(=O)N2CCN(c3ccc(F)cc3)CC2)oc2c1C(=O)CCC2`, for which the max response is -3.49%.
As for `COc1ccc(N2CCN(C(=O)CCSCc3ccccc3F)CC2)cc1`, the figure is 7.14%; as for `Cc1ccc(/C=N/NC(=O)c2sccc2OCc2ccc(F)cc2)cc1`, 16.2% (active).
As for `Cc1cn(C2C=CC(CO)O2)c(=O)[nH]c1=O` (stereo not drawn), the figure is -1.84%.
As for `CCn1c(SCC(=O)N/N=C/C=C/c2ccccc2[N+](=O)[O-])nnc1-c1ccccc1`, the figure is 8.3%; as for `CC1CN(c2nc(Nc3ccccc3)nc(N)c2[N+](=O)[O-])CC(C)O1` (stereo not drawn), 1.21%.
As for `CC(C)(C)n1nnnc1C(c1ccccc1F)N1CCN(C(=O)c2ccco2)CC1` (stereo not drawn), the max response was -1.72%.
For the molecule `O=C(Nc1ccn(Cc2ccccc2)n1)c1n[nH]c([N+](=O)[O-])c1Cl`, the max response was 47.7% (active).
As for `COc1ccc(Nc2ncnc3ccc(OC)cc23)cc1`, the figure is 4.47%; as for `CCCN1CCN(C(=O)CCCNC(=O)c2ccc(Cl)cc2)CC1`, -2.8%; as for `O=C(CSc1nnc(Nc2ccccc2)s1)Nc1cccnc1Cl`, 2.36%.
As for `CC(=O)Nc1ccccc1OC(=O)N1CCOCC1`, the figure is 11.6%; as for `Nc1c(-c2cccc(Cl)c2)cnn1-c1cccc([N+](=O)[O-])c1`, 17.2% (active); as for `O=C(Cc1c[nH]c2ccccc12)OCCOC(=O)Cc1c[nH]c2ccccc12`, -4.53%.
For the molecule `O=C(c1c(Cl)nc2sccn12)N1CCCc2ccccc21`, the max response is 11.5%.
In the case of `CN(C)CCCNC(=O)c1ccc2[nH]c3ccccc3c2c1` it was -1.73%; in that of `Cc1ccc(O)c(CCc2ccccc2)n1`, 17.6% (active); in that of `CC1=C/C(=N\S(=O)(=O)c2ccccc2)C(C(C)C)=CC1=O`, -2.83%.
As for `CCOC(=O)N1CCN(Cc2nc(Cc3cccc(C(F)(F)F)c3)no2)CC1`, the figure is 9.29%.
As for `CCCn1c(SCC(N)=O)nnc1C(C)C`, the figure is -4.34%; as for `CCOC(=O)c1c(NC(=O)C2CC=CCC2C(=O)O)sc(C)c1CC` (stereo not drawn), -3.33%.
In the case of `OC(COCCC12CC3CC(CC(C3)C1)C2)CN1CCCCC1` (stereo not drawn), the max response is -4.31%.
As for `OC1CCCN(c2ncnc3c2nnn3Cc2c(F)cccc2Cl)C1` (stereo not drawn), the figure is 7.82%; as for `O=C(CCc1nnc(CCCCc2ccccc2)o1)NC(c1cccnc1)C(F)(F)F` (stereo not drawn), -3.39%; as for `COc1ccccc1-c1nnc(SCC(=O)Nc2cc(C)on2)o1`, 2.69%.
For the molecule `Brc1ccc2ncnc(NCc3cccnc3)c2c1`, the max response was 8.06%.
As for `O=c1oc2ccccc2c(NC2CCCCC2)c1NS(=O)(=O)c1ccc(Cl)cc1`, the figure is -6.15%; as for `O=C(NCc1csc(-c2cccs2)n1)C1CC1`, 49.8% (active).
In the case of `COc1ccc(NC(=O)c2cccc3c2C(=O)N(CC2CCCO2)C3)cc1OC` (stereo not drawn) it was 1.17%; in that of `O=C1CCc2cc(S(=O)(=O)N3CCC(C(=O)NCc4ccccc4Cl)CC3)ccc2N1`, 5.54%; in that of `COc1ccc(CCNC(=O)c2ccc(CS(=O)(=O)c3ccc(Br)cc3)o2)cc1OC`, 10.1%.
As for `CN(C)S(=O)(=O)c1ccc2oc(SCC(=O)Nc3ccccc3F)nc2c1`, the figure is 40% (active).
Take `Oc1c(Br)cccc1/C=N/Nc1c(F)c(F)c(F)c(F)c1F`: the max response was 6.05%.
As for `COCCN1CCN(C(=O)c2cc(COc3ccc(F)cc3Cl)on2)CC1`, the figure is 20.2% (active).
Turning to `O=C(Nc1cccc2ccccc12)c1onc2c1CCCC2`, the max response is 43.2% (active).
In the case of `Cc1cccc(OCC(=O)Nc2ccc(NC(=O)c3ccco3)c(C)c2)c1` it was 6.82%.
As for `Cc1cccc(NC(=O)COc2ccccc2C)n1`, the figure is 47.9% (active); as for `COc1ccccc1NC(=O)C1CCCN1S(=O)(=O)c1ccc(Cl)cc1` (stereo not drawn), 0.961%.
In the case of `COc1ccc(/C(C)=N/N2CCOCC2)c(O)c1` it was 26.7% (active); in that of `N#Cc1cc([N+](=O)[O-])ccc1Oc1cccc(/C=N/NC(=O)c2ccc(Cl)cc2)c1`, -2.97%; in that of `COc1ccc(OC(C)C(=O)NCCc2nc3ccccc3[nH]2)cc1` (stereo not drawn), -2.98%.
Turning to `CCOC(=O)C1CCN(C(=O)c2ccccc2N(C)S(=O)(=O)c2ccccc2)CC1`, the max response was -2.92%.
As for `CCN(CC(=O)NCC(=O)Nc1cccc(C)c1C)Cc1ccccc1`, the figure is -0.652%; as for `O=C(CN1CCOCC1)N1CCCc2c1c(=O)oc1ccc(OCc3ccccc3)cc21`, -7.12%; as for `CC(C)(C)c1ccc(C(CC(=O)O)NS(=O)(=O)Cc2ccccc2)cc1` (stereo not drawn), -5.97%.
Regarding `CCc1ccccc1S(=O)(=O)Cc1ccc(C(=O)NCCc2ccccc2)o1`, the max response is 16%.
In the case of `COc1cccc(NC(C)=[N+](C)CCNS(=O)(=O)c2ccc(Cl)cc2)c1` it was 43.4% (active); in that of `COc1ccc(OC)c(Nc2nc3ccccc3n3cnnc23)c1`, -2.88%; in that of `O=C(CCc1ccccc1)NCc1cccnc1`, 1.47%.
Consider `CCCCCCC(=O)Nc1nc(C)c(-c2csc(Nc3cccc(OC)c3)n2)s1`, for which the max response is -1.06%.
In the case of `Cc1ccc(NN=Nc2nc3c([nH]2)c(=O)n(C)c(=O)n3C)cc1` it was 11.7%; in that of `COc1ccc(Cc2nnc(SCC(=O)Nc3ccc(C)c(C)c3)o2)cc1OC`, -0.716%.
As for `O=S(=O)(Nc1ccccc1Cl)c1cccc2nsnc12`, the figure is 1.19%.
As for `CN(C)c1ccc(C2N(C)C(=O)c3ccccc3N2C)cc1` (stereo not drawn), the figure is -2.11%.
Turning to `C/C(=C\C(=O)c1cccnc1)Nc1ccc(C)c(C)c1`, the max response is 29% (active).
In the case of `CN(C)CCCNC(=S)N1CCN(c2nc(-c3ccccc3)cs2)CC1` it was -1.66%; in that of `COC(=O)[C@@H]1CC(O)CN1C(=O)C12CC3CC(CC(C3)C1)C2` (stereo partly drawn), -8.25%.
As for `CCOC(=O)C1=C(O)CSC1=Nc1cccc(Cl)c1`, the figure is -2.53%.
In the case of `CC(NC(=S)Nc1ccc(S(N)(=O)=O)cc1)c1ccc2c(c1)OCO2` (stereo not drawn) it was -3.68%; in that of `CCCCC(=O)Nc1nnc(S(=O)(=O)N(C)Cc2ccco2)s1`, 12%.
In the case of `COc1ccc(NS(=O)(=O)c2cc(C(=O)Nc3ccccc3C(=O)O)ccc2C)cc1`, the max response is 1.17%.
In the case of `O=C(NCCN1CCOCC1)c1ccc2c(c1)N(Cc1ccc(Cl)cc1)CCS2` it was -1.99%; in that of `CC(=O)Nc1ccc(S(=O)(=O)N(C)CC(=O)NCCC2=CCCCC2)cc1`, 8.71%.
Regarding `Cc1ccc(-c2nc(COC(=O)c3c(C)noc3C)cs2)cc1`, the max response was 73.1% (active).
In the case of `CCc1nnc(NC(=O)CCCSc2nc3ccccc3[nH]2)s1` it was -1.42%; in that of `CCOc1ccc(OCC)c(-c2c(=O)n(OCc3ccc(Cl)cc3)c3ccccc3[n+]2[O-])c1`, -2.89%; in that of `CCCCNC(=O)CSc1nc2ccc(NC(=O)CSc3nnc(COc4ccccc4C)n3C)cc2s1`, 5.25%.
As for `COc1ccc(NC(=S)NCCNC(C)=O)cc1`, the figure is 0.644%; as for `COc1cc(CCC(=O)OCC(=O)Nc2cccc(S(N)(=O)=O)c2)cc(OC)c1OC`, -3.66%; as for `CCC1(C)Cc2c(sc3nc(SC)nc(N)c23)CO1` (stereo not drawn), 8.94%.
As to `CC(CCc1ccc(O)cc1)NCc1ccc(Cl)cc1Cl` (stereo not drawn), the max response is 0.267%.
In the case of `COC(=O)C1=C(C)N(c2ccc(C)cc2)/C(=C/c2ccc(O)cc2)C1=O` it was -3.37%; in that of `COc1ccc(Cl)cc1NS(=O)(=O)c1cccc(C(=O)NCC2CCCO2)c1` (stereo not drawn), -3.64%; in that of `COc1ccccc1Oc1nc(-c2cccnc2)nc2ccccc12`, 6.84%.
As to `Cc1ccc2c(c1)N(S(=O)(=O)c1cc(-c3cc(C)no3)ccc1C)CCO2`, the max response is 1.76%.
In the case of `CCCOc1ccc(NC(=O)C2OC3OC(C)(C)OC3C3OC(C)(C)OC23)cc1` (stereo not drawn) it was 10.8%; in that of `COc1ccc(C(=O)NC2CC(C)(C)Cc3c2cnn3-c2ccccc2)c(OC)c1` (stereo not drawn), 0.758%; in that of `CCOC(=O)c1c(NC(=O)/C=C/c2ccco2)sc(C)c1C`, -2.54%.
As for `O=C(CSc1nnc(-c2cnccn2)n1Cc1ccco1)c1ccc(Cl)c(Cl)c1`, the figure is 0.777%; as for `Cc1cc(O)c(NC(=O)c2ccc(C)c([N+](=O)[O-])c2)cc1C`, 40.4% (active).
As for `Clc1ccc(COn2c(-c3ccc(Cl)cc3Cl)nc3ncccc32)cc1`, the figure is -3.82%.
